Screening results (PubChem)
Only some compounds are listed: those with a hit (about 8.2% of all), similar ones and a draw of the others.
MCF10A rereplic = A quantitative high throughput screen for small molecules that induce DNA re-replication in MCF 10a normal breast cells; MCF 10A DNA re-replication, Hoechst nuclear intensity, 48 h; Potency, µM (doses to about 46.1 µM), inactives show at the top dose activity, positive = re-replication, hits mostly activators; 350,000 tested, 2.9% active; AID 624296, 2012; note: % of control where 0% means no effect; nearly all actives have a fitted effect of over 50% in size
ELG1 repair inh = qHTS screen for small molecules that inhibit ELG1-dependent DNA repair in human embryonic kidney (HEK293T) cells expressing luciferase-tagged ELG1 | HEK293T ELG1-luciferase reporter, luminescence, 16 h; DNA damage induced by 5-fluorouridine | Potency, µM (doses to about 46.1 µM), inactives show top-dose activity change, negative = inhibition, usual class: inhibitors | 330,000 tested, 2.3% active; note: % is set by controls: 0 for no effect and ±100 for the full control effect; nearly all actives have a fitted effect of over 55% in size
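Overnight (16 hr) co-exposure of 2,000 cells/well to 5-fluorouridine and compound at 37 °C preceded detection. Luciferase was quantified via ONE-Glo luminescence; loss of signal denotes inhibition.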
SW480 rereplic = A quantitative high throughput screen for small molecules that induce DNA re-replication in SW480 colon adenocarcinoma cells; SW480 DNA re-replication, Hoechst DNA content imaging, 48 h; Potency, µM (titrated, usually from 46.1 µM), for the others: at the highest dose re-replication activation, usual class: activators; 340,000 tested, 1.8% active; AID 624297, 2012; note: % of control where 0% means no effect; nearly all actives have a fitted effect of over 55% in size
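Hoechst fluorescence of nuclei (405 nm excitation, 500-530 nm emission) measured by plate-scanning imager after 48 hr compound exposure at 37 C; re-replication scored as increased number of nuclei with elevated intensity.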
KB-3-1 tox = qHTS assay for MDR1-selective chemotherapeutics: Primary screen using the parental adenocarcinoma cell KB-3-1 | KB-3-1 viability, CellTiter-Glo ATP luminescence, 72 h | Potency, µM (highest dose often 46.1 µM), actives largely listed as cytotoxic | 400,000 tested, 1.4% active | AID 1347075, 2019; note: % is set by controls: 0 for no effect and ±100 for the full control effect; nearly all actives have a fitted effect of over 60% in size
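Cytotoxicity in the drug-sensitive parental line KB-3-1 was scored as loss of CellTiter-Glo luminescence following 72 h incubation with compound. Values come from curve fitting of normalized concentration-response data.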
KB-V1 cytotox = qHTS assay for MDR1-selective chemotherapeutics: Primary screen using the drug-selected MDR subline cells KB-V1; Potency, µM (series often up to 46.1 µM), actives largely listed as cytotoxic; 400,000 tested, 3.4% active; KB-V1 MDR cells viability, CellTiter-Glo, 72 h; note: % is set by controls: 0 for no effect and ±100 for the full control effect; nearly all actives have a fitted effect of over 60% in size
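In this primary screen, KB-V1 cells overexpressing P-gp are incubated with library compounds (lowest to highest concentration) for 72 h at 37 degrees C before a luminescent ATP viability read.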
* = called active by the depositor; [ ] = another dose, or the depositor's remark. Calls come from the whole dose curve; as a rule, active = well fitted curve in the direction sought with a large enough effect; inconclusive = small, poorly fitted or top-dose-only effect, or another doubt; inactive = no such curve, though single readings can be large; an effect the other way counts as inactive or inconclusive. Potency is the fitted concentration of half-maximal effect.

Results for C[C@H]1C=CC(=O)O[C@H]1c1ccccc1 ?
MCF10A rereplic: inconclusive; SW480 rereplic: -7.0%[9.22 µM]; KB-3-1 tox: 20.6µM*; KB-V1 cytotox: inconclusive

Results for COCC(=O)N(c1c(C)cccc1C)C(C)C(=O)OC (centres undefined) ?
MCF10A rereplic: 0.0%; SW480 rereplic: 1.9%

What do the screens show for `O=C(Nc1ccc2c(c1)OCO2)c1cccn(Cc2ccc(F)cc2)c1=O`?
KB-3-1 tox: inactive; KB-V1 cytotox: inactive

What do the screens show for `O=[N+]([O-])c1c(Cl)cccc1-c1c[nH]cc1Cl`?
MCF10A rereplic: inconclusive; SW480 rereplic: 13.7%

Results for CC(C)n1c(N2CCN(S(=O)(=O)c3cccc([N+](=O)[O-])c3)CC2)nc2ccccc21 ?
MCF10A rereplic: -4.5%; ELG1 repair inh: 23.1µM*; SW480 rereplic: 4.4%; KB-3-1 tox: inactive; KB-V1 cytotox: 18.4µM*

What do the screens show for `Cc1[nH]c(=O)[nH]c(=O)c1/C=C/C(=O)OCC(C)C`?
MCF10A rereplic: -5.5%; ELG1 repair inh: 24.1%; SW480 rereplic: inconclusive; KB-3-1 tox: inactive; KB-V1 cytotox: inconclusive

How did NC1CC2CCCCC2CC1(O)c1ccccc1 (centres undefined) do in these assays?
KB-3-1 tox: inactive; KB-V1 cytotox: inactive

Results for O=c1cc(C(F)(F)F)c2cc3c4c(c2o1)CCCN4CCC3 ?
MCF10A rereplic: 10.3µM*; ELG1 repair inh: 6.0%; SW480 rereplic: inconclusive; KB-3-1 tox: inactive; KB-V1 cytotox: inactive

Results for CC(C)C1C(c2ccccc2)N(C)C(c2ccccc2)CC1(O)c1ccccc1 (centres undefined) ?
MCF10A rereplic: 5.17µM*; ELG1 repair inh: -6.6%; SW480 rereplic: inconclusive; KB-3-1 tox: inactive; KB-V1 cytotox: inconclusive

Results for Clc1ccc([C@@H](OCCN2CCCCC2)c2ccccc2)cc1 ?
MCF10A rereplic: 10.7%[20.6 µM]; SW480 rereplic: 3.6%[20.6 µM]

What do the screens show for `COC(=O)C1=C(c2cc3ccccc3s2)C[C@@H]2CC[C@H]1N2C(=O)N1CCCCC1`?
MCF10A rereplic: 18.4µM*; SW480 rereplic: inconclusive; KB-3-1 tox: 25.9µM*; KB-V1 cytotox: inconclusive

What do the screens show for `CC(C)CCNC(=O)c1c(N)n(CC2CCCO2)c2nc3ccccc3nc12` (centres undefined)?
MCF10A rereplic: 2.31µM*; ELG1 repair inh: inconclusive; SW480 rereplic: 5.17µM*; KB-3-1 tox: inconclusive; KB-V1 cytotox: inconclusive

What do the screens show for `COCCCNC(=O)c1c(NC(=O)c2ccccc2Cl)n(Cc2ccccc2)c2nc3ccccc3nc12`?
MCF10A rereplic: inconclusive; ELG1 repair inh: -20.7%; SW480 rereplic: 10.3µM*; KB-3-1 tox: inactive; KB-V1 cytotox: 2.59µM*

How did COC(=O)C1=C(c2cc3ccccc3o2)C[C@@H]2CC[C@H]1N2C(=O)N1CCOCC1 do in these assays?
MCF10A rereplic: inconclusive; SW480 rereplic: inconclusive; KB-3-1 tox: 5.8µM*; KB-V1 cytotox: 23.1µM*

What do the screens show for `CCCCCn1c(=O)c(C(=O)Nc2cnccn2)c(O)c2ccccc21`?
MCF10A rereplic: 16.4µM*; ELG1 repair inh: inconclusive; SW480 rereplic: 24.6%; KB-3-1 tox: inconclusive; KB-V1 cytotox: 16.4µM*

How did CC(=O)O[C@H]1C[C@@H]2OC3C=C(C)CCC3(C)[C@@]1(C)[C@@]21CO1 (some centres undefined) do in these assays?
MCF10A rereplic: 1.03µM*; SW480 rereplic: 9.2µM*; KB-3-1 tox: 2.31µM*; KB-V1 cytotox: 1.64µM*

What do the screens show for `COc1ccc(/C=C/C2=CCN(C)CC2)cc1`?
MCF10A rereplic: inconclusive; ELG1 repair inh: inconclusive; SW480 rereplic: -6.1%; KB-3-1 tox: inactive; KB-V1 cytotox: inactive

Results for COc1cccc(CNCCc2ccc3c(c2)OCO3)c1OC ?
MCF10A rereplic: 5.2%; ELG1 repair inh: inconclusive; SW480 rereplic: 27.7%; KB-3-1 tox: inactive; KB-V1 cytotox: inactive

How did Cc1ccc2c(c1)C1CN(C)CCC1N2C(=O)Nc1ccc(Cl)cc1 (centres undefined) do in these assays?
MCF10A rereplic: 7.4%; ELG1 repair inh: inconclusive; SW480 rereplic: 26.1%; KB-3-1 tox: inactive; KB-V1 cytotox: inconclusive

How did Cc1ccc(C(C)C)c(OCCn2c(=O)oc3ccccc32)c1 do in these assays?
MCF10A rereplic: inconclusive; ELG1 repair inh: 22.5%; SW480 rereplic: inconclusive; KB-3-1 tox: inactive; KB-V1 cytotox: inconclusive

Results for CN(C)/C=c1\sc2c(C#N)cc(C(=O)c3ccc(Br)cc3)n2c1=O ?
MCF10A rereplic: inconclusive; ELG1 repair inh: -4.0%; SW480 rereplic: 0.3%; KB-3-1 tox: inactive; KB-V1 cytotox: inactive

Results for Cc1ccc(-n2c(-c3cccs3)nc3ccccc3c2=O)cc1 ?
MCF10A rereplic: 11.4%; ELG1 repair inh: -22.8%; SW480 rereplic: -4.8%; KB-3-1 tox: inactive; KB-V1 cytotox: 23.1µM*

How did COc1ccc(NC2Oc3cc4c(cc3C(c3cc(OC)c(OC)c(OC)c3)C2C)OCO4)cc1 (centres undefined) do in these assays?
MCF10A rereplic: 0.581µM*; SW480 rereplic: 1.03µM*; KB-3-1 tox: 1.64µM*; KB-V1 cytotox: 5.8µM*

Results for COC(=O)C1=C(c2cccc(OCc3ccccc3)c2)C[C@@H]2CC[C@H]1N2C(=O)NCc1ccc2[nH]ccc2c1 ?
MCF10A rereplic: 5.17µM*; ELG1 repair inh: inconclusive; SW480 rereplic: -2.2%; KB-3-1 tox: inconclusive; KB-V1 cytotox: inactive

Results for CCc1ccc(NC(=O)C(C)OC(=O)c2c(C)nn(Cc3ccccc3)c2Cl)cc1 (centres undefined) ?
MCF10A rereplic: 12.3%; ELG1 repair inh: inconclusive; SW480 rereplic: inconclusive; KB-3-1 tox: inactive; KB-V1 cytotox: inconclusive

What do the screens show for `CNC(=O)Oc1ccc(-c2cn3cc(C)ccc3n2)cc1`?
MCF10A rereplic: 7.5%; ELG1 repair inh: inconclusive; SW480 rereplic: inconclusive; KB-3-1 tox: inactive; KB-V1 cytotox: 18.4µM*

Results for CCCNc1nc(-c2cc(C(=O)Nc3ccccc3)on2)cc(C(C)C)n1 ?
MCF10A rereplic: 13.7%; SW480 rereplic: -2.1%; KB-3-1 tox: inconclusive; KB-V1 cytotox: inactive

What do the screens show for `Cc1cc(NC(=O)COC(=O)c2c(C)nn(Cc3ccccc3Cl)c2C)no1`?
MCF10A rereplic: inconclusive; ELG1 repair inh: 15.4%; SW480 rereplic: inconclusive; KB-3-1 tox: inactive; KB-V1 cytotox: inactive
